# High-throughput results deposited in PubChem BioAssay by National Center for Advancing Translational Sciences (NCATS).
# Epigenetic derep = epigenetic control regulation, reporter derepression. hit rate 0.2% among 280,000. AID 1865. murine LDR cells, GFP reporter derepression, 30 h. Potency, µM (highest dose often 53.9 µM), inactives show at the highest dose GFP activation, most hits filed as activators; note: % of control where 0% means no effect; nearly all actives have a fitted effect of over 60% in size
#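 Derepression of a silenced CMV-GFP reporter in murine LDR cells is scored by enumerating GFP-positive cells with a laser-scanning microplate cytometer after 30 hours of treatment at 37 C.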
# Nrf2 inh = Nrf2 pathway inhibition. A549 ARE-Fluc reporter, luciferase luminescence, 18-24 h. Potency, µM (highest dose often 46 µM), inactives show top-dose activity change, negative = inhibition, hits mostly inhibitors. hit rate 2.1% among 360,000. AID 504444; note: % is set by controls: 0 for no effect and ±100 for the full control effect; nearly all actives have a fitted effect of over 60% in size
#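 Nrf2 function is reported as luminescence of an ARE-controlled luciferase in A549 cells. Compounds were tested at several concentrations, and a CellTiter-Fluor read on the same wells flagged cytotoxicity.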
# A549 viability = A549 cytotoxicity, counter-screen for Nrf2 inhibitors; A549 ARE-Fluc cells, CellTiter-Fluor viability, 18-24 h; Potency, µM (highest dose often 46 µM), inactives show at the top dose activity change, negative = cytotoxicity, usual class: inhibitors; hit rate 0.16% among 390,000; note: % is set by controls: 0 for no effect and ±100 for the full control effect
#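 A549 ARE_Fluc cells in 5% FBS OPTI-MEM were exposed to compounds in concentration-response for 18-24 h at 37 deg C. Viability was read by CellTiter-Fluor fluorescence (Ex 405/Em 525) after 30 min, before the luciferase read.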
# PINK1 expr mod = modulators of PINK1 expression; PINK1 immunofluorescence, high-content cytometry, 24 h; hit rate 0.2% among 410,000; Potency, µM (doses to about 76.6 µM), inactives show at the highest dose activation (PINK1 increase), actives largely listed as activators; active = well fitted activation curve with a large enough effect; inconclusive = small, poorly fitted or top-dose-only effect; cell line not stated here; note: % of control where 0% means no effect; nearly all actives have a fitted effect of over 65% in size
#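 Measures PINK1 amount and localization on or inside mitochondria by immunofluorescence. Stable cells get compounds at 5 concentrations for 24 hours before fixation and staining; CCCP controls included.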
# Nrf2 activator = activates Nrf2 signaling. AREc32 ARE-luciferase reporter (MCF7-derived line), luminescence, 24 h. Potency, µM (top dose mostly 46.1 µM), inactives show at the highest dose activation, actives largely listed as activators. hit rate 0.31% among 410,000. AID 624171; note: % of control where 0% means no effect; nearly all actives have a fitted effect of over 65% in size
#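 Nrf2 activation is followed as ARE-luciferase induction in the AREc32 line after one day of compound treatment; luminescence is read with Steady-Glo.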
# Starred values were filed as active, the others as inactive; ? = inconclusive; · = no result shown; [ ] = dose if it differs, or a comment. Most compounds without a hit are left out; they make up all but 2.4% or so of the library. Unless noted, calls come from the whole dose curve; as a rule, active = well fitted curve in the direction sought with a large enough effect; inconclusive = small, poorly fitted or top-dose-only effect, or another doubt; inactive = no such curve, though single readings can be large; an effect the other way counts as inactive or inconclusive. Potency is the fitted concentration of half-maximal effect.
SMILES,Epigenetic derep,Nrf2 inh,A549 viability,PINK1 expr mod,Nrf2 activator
N#Cc1c(SCC(=O)Nc2ccc(Cl)cc2Cl)sc2c(O)cc(=O)[nH]c12,·,2%,1%,32µM*,1%
COc1cc(CNC(=O)c2cnn(-c3ncc4c(n3)-c3ccccc3CC4)c2C)cc(OC)c1OC,·,·,·,0%,·
O=C(Nc1cc(F)ccc1F)c1cnn2c1NC(=C1CC1)C=C2C(F)F,·,·,·,0%,·
O=C1SC(SCc2ccccc2)=N/C1=C\c1ccco1,-1%,-27%,-21%,?,5%
COc1ccc(-n2cc(-c3ccccc3)[n+]3c2CCCCC3)cc1,7%,8.2µM*,-14%,1%,0%
O=C(NCc1ccco1)Nc1ccc2nsnc2c1,0%,4%,-13%,8%,22µM*
O=S(=O)(c1cc(C(F)(F)F)ccc1Cl)N1CCCCCC1,7%,-2%,-5%,1%[38.3 µM],0%
CCOC(=O)Cc1csc(NC(=S)NC(=O)c2ccccc2)n1,1%,0%,5%,-1%,-2%
c1coc(CNc2ncnc3[nH]ncc23)c1,3%,?,0%,0%,?
O=C(COc1ccccc1C(=O)Nc1cccnc1)Nc1ccc(Br)cc1,·,·,·,3%,·
COc1ccc(-c2csc(=Nc3ccccc3)n2CCO)cc1F,-1%,?,-13%,3%,10%
O=C(CC1SC(N2CCCC2)=NC1=O)Nc1ccc(C(=O)N2CCN(c3cccc(Cl)c3)CC2)cc1 (stereo unspecified),·,21µM*,?,1%,0%
CN(Cc1ccccc1)c1nc(-c2ccc([N+](=O)[O-])cc2)nc2ccccc12,-2%,?,-6%,2%,0%
CC(C)[C@H](NC(=O)N1CCn2c1nc1ccccc12)C(=O)NC1CCCCC1,·,21µM*,?,6%,0%
O=C1C(=Cc2cccc(Cl)c2)Cc2ccccc21,·,·,·,2%,10µM*
CC1=C/C(=C(\c2cc(C)c(O)c(Br)c2)c2ccccc2S(=O)(=O)O)C=C(Br)C1=O,·,?,16µM*,0%,-3%
CCOc1cc(/C=N/N=C(\N)c2nonc2N)cc(Br)c1OCc1cccc2ccccc12,16%,21µM*,?,-2%,4%
COc1ccc(CN(Cc2ccccc2)C(=O)c2ccno2)cc1COc1ccc(NC(C)=O)cc1,·,-2%,7%,0%,·
CN(C)/[N+]([O-])=N/Oc1ccc([N+](=O)[O-])cc1[N+](=O)[O-],·,·,·,0%,·
Cc1nn(-c2ccccn2)c2c1-c1nc(N)sc1CC2,·,·,·,-1%,·
Nc1c(C(=O)Nc2ccc(S(=O)(=O)N3CCCC3)cc2)sc2nc3cc4c(cc3cc12)CCC4,3.5µM*,2%,-18%,?,3%
Cc1c(C(=O)NCc2ccccn2)oc2ccc(S(=O)(=O)N3CCC4(CC3)OCCO4)cc12,-1%,-28%,10%,0%,1%
O=C(N/N=C/C(Br)=C/c1ccccc1)c1ccc([N+](=O)[O-])cc1,·,1%,-2%,2%,8.9µM*
O=C(NC1CCN(Cc2ccccc2)CC1)c1ccc(S(=O)(=O)NCc2ccco2)cc1,0%,6.5µM*,-12%,-1%,0%
CC/C(=N/Nc1cccc(Cl)c1)c1cnnc(SC)n1,?,1%,-1%,20µM*,10%
SMILES,Epigenetic derep,Nrf2 inh,A549 viability,PINK1 expr mod,Nrf2 activator
CCOC(=O)c1ccc(NC(=S)NCCC2=CCCCC2)cc1,2%,9%,-3%,32µM*,0%
CC(C)CC(OC(=O)CNC(=O)c1ccccc1)C(=O)Nc1cc(C(F)(F)F)ccc1Cl (stereo unspecified),·,-3%,-8%,·,·
N#CN1CCC(NS(=O)(=O)c2ccc(F)cc2)CC1,·,?,-2%,·,·
Cc1noc(C)c1COc1ccc(C(=O)N2CCN(c3cccc(Cl)c3)CC2)cc1,·,23µM*,-5%,0%,0%
Cc1cccc2nc(-c3ccccn3)c(Nc3ccc(F)cc3)n12,-2%,16µM*,?,11%,0%
CCOC(=O)c1c(C)oc2nc(C)nc(NCCc3ccc(Cl)cc3)c12,-1%,-25%,14%,0%,0%
NS(=O)(=O)c1ccc(O)c(NC(=O)c2ccc([N+](=O)[O-])o2)c1,0%,1%,-11%,1%,10µM*
CCCCCc1cc(O)c2c(C)cc(=O)oc2c1,1%,-2%,-11%,11µM*,2%
Cc1ccc(C2CC(C(F)(F)F)n3nc(C(=O)NCc4c(C)nn(C)c4C)c(Cl)c3N2)cc1 (stereo unspecified),-3%,12µM*,-29%,3%[38.3 µM],6%
COc1ccc(OC2=NS(=O)(=O)c3ccccc32)cc1,·,7%[65.3 µM],4%[65.3 µM],·,·
Cc1ccc(C)c(S(=O)(=O)C(C#N)c2nc3ccccc3nc2N2CCCC2)c1 (stereo unspecified),?,8%,2%,?,0%
N#C/C(=C/c1ccc(N2CCCCC2)o1)C(=O)Nc1ccc2ccccc2c1,2.5µM*,?,-10%,7.1µM*,10%
CCOc1ccccc1-c1c2cc(O)c(=O)cc-2oc2cc(O)c(O)cc12,2%,?,18µM*,11%,-1%
Cc1ccc(Cl)cc1N1CCN(C(=O)c2ccc3c(c2)N(Cc2ccccc2F)C(=O)c2ccccc2S3(=O)=O)CC1,-1%,14%,-16%,2%,-1%
O=C1CCc2cc(S(=O)(=O)Nc3ccccn3)ccc2N1,·,15%,12%,·,·
O=C(Nc1ccc2nsnc2c1)c1cccs1,1%,5%,-6%,-1%,8.9µM*
CN(C)CC(C)(C)CNC(=O)c1cnn(-c2nccc(-c3ccc4c(c3)OCO4)n2)c1-c1ccco1,·,·,·,-1%,·
CC1CCCC(C)N1C(=O)Cn1cc(/C=C2/C(=O)Nc3ccccc32)c2ccccc21 (stereo unspecified),-4%,18µM*,16µM*,1%,3%
CN1N/C(=C\c2ccccc2)N=C2C(=O)N(C)C(=O)N=C21,·,?,5.8µM*,1%,·
Cc1cc(C)n(Cc2ccc(C(=O)Nc3cccc(Br)c3)o2)n1,-5%,23µM*,?,2%,0%
O=C(CCCN1C(=O)/C(=C/c2ccccc2Cl)SC1=S)N1CCCC1,·,1%,-6%,0%,?
COc1cc(OC)cc(C(=O)NC(=S)Nc2ccc3c4c(cccc24)CC3)c1,0%,·,2%,?,-1%
CN1CCN(Cc2cc(COCc3ccccc3)c3cccnc3c2O)CC1,3.5µM*,?,-16%,-1%,4%
Cc1c(C(=O)NCCc2ccncc2)cnn1-c1nccc(-c2ccccc2C(F)(F)F)n1,·,·,·,0%,·
O=C1/C(=C/C=C/c2ccco2)SC(=S)N1c1ccc(O)cc1,3%,6%,-8%,6%,10µM*
Cc1cc(C(=O)CSc2nnc(-c3ccc(Cl)cc3)n2C)c(C)n1CC1CCCO1 (stereo unspecified),0%,7%,-9%[1.84 µM],?,-1%
